# In PubChem BioAssay (EPA / NIEHS):
# Where “and” joins values, the source holds several entries; their conditions need not be identical. Identical values can stand only once. Records with an inconclusive call do not appear. More than one record can exist for a structure, and the calls need not agree. Calls of active or inactive are those of the source. The calls were made as follows: active = hit-call score of the fitted dose curve at least 0.9, where 1 is the maximum; inconclusive = response in the unintended direction; inactive = score below 0.9.
# Key:
# [1] = molecular target: rat Constitutive Nitric Oxide Synthase (CNOS), Nos1 (gene 24598) (UniProt P29476); experiment: NVS_ENZ_rCNOS: NovaScreen (NVS) Enzymatic Assay for rat Constitutive Nitric Oxide Synthase (CNOS) (AID 2283236)
# Sequence of rat Constitutive Nitric Oxide Synthase (CNOS), Nos1 (gene 24598) (P29476 whole entry, looked up): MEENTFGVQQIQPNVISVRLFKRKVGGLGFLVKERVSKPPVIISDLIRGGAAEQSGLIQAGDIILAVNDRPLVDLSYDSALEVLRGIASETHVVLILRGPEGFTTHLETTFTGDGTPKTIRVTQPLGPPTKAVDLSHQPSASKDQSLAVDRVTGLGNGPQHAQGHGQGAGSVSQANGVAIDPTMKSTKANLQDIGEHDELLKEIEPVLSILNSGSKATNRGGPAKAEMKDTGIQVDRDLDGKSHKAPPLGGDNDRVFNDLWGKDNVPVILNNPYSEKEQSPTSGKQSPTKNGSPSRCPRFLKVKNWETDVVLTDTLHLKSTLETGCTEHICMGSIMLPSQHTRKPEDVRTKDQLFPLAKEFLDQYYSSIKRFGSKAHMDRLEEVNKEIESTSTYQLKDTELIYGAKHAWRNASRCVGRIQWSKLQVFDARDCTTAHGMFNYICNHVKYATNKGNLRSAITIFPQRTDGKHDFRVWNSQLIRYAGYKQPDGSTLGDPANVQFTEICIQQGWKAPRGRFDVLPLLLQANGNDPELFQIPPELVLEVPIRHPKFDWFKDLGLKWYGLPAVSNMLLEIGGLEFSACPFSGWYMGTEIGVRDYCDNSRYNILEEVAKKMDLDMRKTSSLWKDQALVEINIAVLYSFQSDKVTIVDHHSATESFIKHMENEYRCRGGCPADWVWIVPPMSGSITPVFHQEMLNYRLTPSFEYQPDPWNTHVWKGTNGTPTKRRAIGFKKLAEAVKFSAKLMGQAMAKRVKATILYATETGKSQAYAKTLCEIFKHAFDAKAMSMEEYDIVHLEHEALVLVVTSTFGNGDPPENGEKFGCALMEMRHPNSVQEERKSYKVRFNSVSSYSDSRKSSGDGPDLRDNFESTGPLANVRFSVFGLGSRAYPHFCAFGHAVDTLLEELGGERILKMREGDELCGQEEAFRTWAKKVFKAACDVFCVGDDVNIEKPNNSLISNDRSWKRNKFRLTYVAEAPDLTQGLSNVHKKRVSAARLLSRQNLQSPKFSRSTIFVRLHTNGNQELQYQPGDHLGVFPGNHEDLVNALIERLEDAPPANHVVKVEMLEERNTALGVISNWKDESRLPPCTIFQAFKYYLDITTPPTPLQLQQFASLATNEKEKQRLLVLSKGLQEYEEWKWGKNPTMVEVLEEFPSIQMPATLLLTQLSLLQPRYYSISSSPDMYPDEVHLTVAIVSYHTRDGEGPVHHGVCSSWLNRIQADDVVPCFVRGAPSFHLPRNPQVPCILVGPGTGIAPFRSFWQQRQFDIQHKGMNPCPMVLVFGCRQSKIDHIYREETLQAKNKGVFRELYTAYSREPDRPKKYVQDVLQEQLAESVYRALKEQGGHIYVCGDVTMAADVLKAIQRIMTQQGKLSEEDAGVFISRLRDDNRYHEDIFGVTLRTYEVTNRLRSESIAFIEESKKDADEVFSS
# Method in brief: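 Single 25 uM duplicate screen, then concentration series to 50 uM for chemicals meeting threshold. Rat brain membrane-derived CNOS activity detected radiometrically by filtration and scintillation counting, 1 h after compound addition; DMSO as baseline.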
# [2] = molecular target: human Sirtuin 1 (SIRT1), SIRT1 (gene 23411) (UniProt Q96EB6); experiment: NVS_ENZ_hSIRT1: NovaScreen (NVS) Enzymatic Assay for human Sirtuin 1 (SIRT1) (AID 2283219)
# Method in brief: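 Cell-free recombinant SIRT1 with a fluorescent substrate; substrate and product separated by electrophoretic mobility shift and read by fluorescence intensity, 1 h after dosing. Primary screen at 25 uM in duplicate; hits re-run in concentration-response up to 50 uM, relative to DMSO.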
# [3] = molecular target: human Sirtuin 3 (SIRT3), SIRT3 (gene 23410) (UniProt Q9NTG7); experiment: NVS_ENZ_hSIRT3: NovaScreen (NVS) Enzymatic Assay for human Sirtuin 3 (SIRT3) (AID 2283222)
# Method in brief: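 Cell-free enzyme assay with recombinant protein and fluorescent substrate, product separated by electrophoretic mobility shift; read 1 hour after dosing. Screened in duplicate at 25 uM, then singleton concentration-response up to 50 uM; loss of signal versus DMSO.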
# [4] = molecular target: human Tyrosine Protein Kinase Receptor Tie-2 (Tie2), TEK (gene 7010) (UniProt Q02763); experiment: NVS_ENZ_hTie2: NovaScreen (NVS) Enzymatic Assay for human Tyrosine Protein Kinase Receptor Tie-2 (Tie2) (AID 2283225)
# Sequence of human Tyrosine Protein Kinase Receptor Tie-2 (Tie2), TEK (gene 7010) (Q02763 whole entry, looked up): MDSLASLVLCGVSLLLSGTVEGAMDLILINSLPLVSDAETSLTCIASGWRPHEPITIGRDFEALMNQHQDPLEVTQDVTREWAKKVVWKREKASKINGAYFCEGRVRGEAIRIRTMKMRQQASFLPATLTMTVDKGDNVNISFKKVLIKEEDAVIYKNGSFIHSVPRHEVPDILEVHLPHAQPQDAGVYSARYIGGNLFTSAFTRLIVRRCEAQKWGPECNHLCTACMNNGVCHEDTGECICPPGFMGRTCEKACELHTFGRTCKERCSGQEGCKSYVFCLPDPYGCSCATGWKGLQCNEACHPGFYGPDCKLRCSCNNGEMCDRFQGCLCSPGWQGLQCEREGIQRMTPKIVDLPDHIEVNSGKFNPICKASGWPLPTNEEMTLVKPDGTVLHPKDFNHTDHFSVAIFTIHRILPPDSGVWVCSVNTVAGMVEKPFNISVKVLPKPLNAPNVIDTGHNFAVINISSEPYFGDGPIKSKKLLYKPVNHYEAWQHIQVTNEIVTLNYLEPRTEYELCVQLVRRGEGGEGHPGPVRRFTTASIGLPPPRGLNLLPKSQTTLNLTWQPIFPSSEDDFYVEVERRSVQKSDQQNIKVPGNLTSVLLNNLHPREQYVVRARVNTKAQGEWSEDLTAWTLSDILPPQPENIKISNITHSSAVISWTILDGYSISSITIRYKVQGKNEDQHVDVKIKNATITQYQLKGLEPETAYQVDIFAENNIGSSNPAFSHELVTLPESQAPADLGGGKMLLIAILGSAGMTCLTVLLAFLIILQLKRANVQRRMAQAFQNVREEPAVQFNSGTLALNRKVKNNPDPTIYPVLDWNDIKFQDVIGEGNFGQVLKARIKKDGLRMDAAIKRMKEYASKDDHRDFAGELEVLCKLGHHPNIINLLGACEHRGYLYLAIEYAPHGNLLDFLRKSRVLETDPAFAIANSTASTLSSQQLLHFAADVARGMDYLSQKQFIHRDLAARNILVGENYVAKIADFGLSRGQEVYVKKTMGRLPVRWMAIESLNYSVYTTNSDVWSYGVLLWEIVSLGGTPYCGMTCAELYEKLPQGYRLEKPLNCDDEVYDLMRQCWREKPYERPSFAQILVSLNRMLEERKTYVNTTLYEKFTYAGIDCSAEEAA
# Method in brief: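 Substrate and product were separated by mobility shift and detected by fluorescence after a 1-hour reaction with recombinant Tie2. Chemicals passing a 25 uM single-point screen were titrated to a maximum of 50 uM. Results were normalized to DMSO baseline.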
# [5] = molecular target: human Vascular Endothelial Growth Factor Receptor 2 (VEGFR2), KDR (gene 3791) (UniProt P35968); experiment: NVS_ENZ_hVEGFR2: NovaScreen (NVS) Enzymatic Assay for human Vascular Endothelial Growth Factor Receptor 2 (VEGFR2) (AID 2283230)
# Sequence of human Vascular Endothelial Growth Factor Receptor 2 (VEGFR2), KDR (gene 3791) (P35968 whole entry, looked up): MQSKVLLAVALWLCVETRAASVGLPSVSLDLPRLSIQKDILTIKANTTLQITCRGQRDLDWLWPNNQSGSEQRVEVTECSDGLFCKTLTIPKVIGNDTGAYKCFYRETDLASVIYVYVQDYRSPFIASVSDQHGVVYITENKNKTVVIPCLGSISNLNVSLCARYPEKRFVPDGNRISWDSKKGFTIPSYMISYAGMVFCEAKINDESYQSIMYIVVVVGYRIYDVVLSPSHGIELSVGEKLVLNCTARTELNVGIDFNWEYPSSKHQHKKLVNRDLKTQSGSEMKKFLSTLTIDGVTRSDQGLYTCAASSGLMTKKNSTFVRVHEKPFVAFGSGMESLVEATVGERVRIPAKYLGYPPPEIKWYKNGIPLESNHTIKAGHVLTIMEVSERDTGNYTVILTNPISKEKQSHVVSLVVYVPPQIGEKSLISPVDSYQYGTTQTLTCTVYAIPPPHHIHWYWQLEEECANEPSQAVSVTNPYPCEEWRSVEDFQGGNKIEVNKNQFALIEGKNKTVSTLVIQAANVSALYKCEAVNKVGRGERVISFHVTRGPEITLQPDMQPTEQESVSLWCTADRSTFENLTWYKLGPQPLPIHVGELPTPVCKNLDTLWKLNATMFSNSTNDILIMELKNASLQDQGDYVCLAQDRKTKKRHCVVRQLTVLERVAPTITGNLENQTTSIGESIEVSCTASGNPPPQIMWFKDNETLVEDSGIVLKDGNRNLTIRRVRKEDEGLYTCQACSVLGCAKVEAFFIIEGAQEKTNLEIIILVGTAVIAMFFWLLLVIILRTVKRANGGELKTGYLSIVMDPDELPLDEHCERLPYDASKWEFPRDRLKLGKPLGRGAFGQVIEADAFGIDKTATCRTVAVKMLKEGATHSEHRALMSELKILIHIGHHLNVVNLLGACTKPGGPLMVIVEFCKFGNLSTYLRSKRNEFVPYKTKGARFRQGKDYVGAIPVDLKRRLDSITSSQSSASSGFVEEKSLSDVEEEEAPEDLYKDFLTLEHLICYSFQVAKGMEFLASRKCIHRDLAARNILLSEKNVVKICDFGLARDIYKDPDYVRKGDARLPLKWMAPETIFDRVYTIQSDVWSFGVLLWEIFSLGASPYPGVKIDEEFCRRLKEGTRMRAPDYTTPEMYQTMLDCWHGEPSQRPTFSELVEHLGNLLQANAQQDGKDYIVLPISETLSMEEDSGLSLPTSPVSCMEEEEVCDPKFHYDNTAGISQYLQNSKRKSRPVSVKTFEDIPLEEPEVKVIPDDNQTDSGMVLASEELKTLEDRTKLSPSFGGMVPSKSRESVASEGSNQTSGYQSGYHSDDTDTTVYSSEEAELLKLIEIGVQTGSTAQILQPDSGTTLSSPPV
# Method in brief: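 Cell-free recombinant VEGFR2 kinase, fluorescent substrate with electrophoretic mobility-shift separation; read 1 h after dosing. Screened at 25 uM in duplicate, hits to concentration-response up to 50 uM; loss-of-signal versus DMSO.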
# [6] = molecular target: sheep Cyclooxygenase-2 (Cox2), PTGS2 (gene 443460) (UniProt P79208); experiment: NVS_ENZ_oCOX2: NovaScreen (NVS) Enzymatic Assay for sheep Cyclooxygenase-2 (Cox2) (AID 2283231)
# Sequence of sheep Cyclooxygenase-2 (Cox2), PTGS2 (gene 443460) (P79208 whole entry, looked up): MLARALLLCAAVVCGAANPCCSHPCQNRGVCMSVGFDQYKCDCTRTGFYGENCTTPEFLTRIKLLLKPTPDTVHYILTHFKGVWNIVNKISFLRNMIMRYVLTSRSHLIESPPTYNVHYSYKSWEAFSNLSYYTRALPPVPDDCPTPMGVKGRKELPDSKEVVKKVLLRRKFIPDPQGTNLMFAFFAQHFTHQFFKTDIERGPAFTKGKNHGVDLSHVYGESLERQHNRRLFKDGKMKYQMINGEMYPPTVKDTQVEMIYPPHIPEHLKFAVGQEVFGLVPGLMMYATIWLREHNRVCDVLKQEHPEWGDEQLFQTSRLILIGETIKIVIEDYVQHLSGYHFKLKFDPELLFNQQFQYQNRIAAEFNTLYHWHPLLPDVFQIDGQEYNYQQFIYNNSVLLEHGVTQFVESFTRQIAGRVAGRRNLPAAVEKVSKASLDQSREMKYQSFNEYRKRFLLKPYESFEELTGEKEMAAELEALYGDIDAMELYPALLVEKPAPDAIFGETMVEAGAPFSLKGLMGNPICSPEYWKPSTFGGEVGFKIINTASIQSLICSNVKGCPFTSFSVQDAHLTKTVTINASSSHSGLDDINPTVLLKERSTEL
# Method in brief: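 Enzyme extracted from ovine placenta tested cell-free; activity read colorimetrically by absorbance 0.66 hour after dosing. Primary screen in duplicate at 25 uM; hits rerun as concentration series to 50 uM, loss of signal versus DMSO baseline.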
# [7] = test system: bovine Angiotensin II Receptor Type 2 (AT2), gene 407157; experiment: NVS_GPCR_bAT2: NovaScreen (NVS) G Protein-Coupled Receptor Assay for bovine Angiotensin II Receptor Type 2 (AT2) (AID 2283240)
# Method in brief: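 Radioligand displacement on bovine cerebellar membranes, 1 hour incubation, filter-based scintillation counting; loss of signal vs DMSO. Duplicate single-point screen at 25 uM, then concentration-response to 50 uM maximum.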
# [8] = molecular target: human Vascular Endothelial Growth Factor Receptor 3 (VEGFR3), FLT4 (gene 2324) (UniProt P35916); experiment: NVS_ENZ_hVEGFR3: NovaScreen (NVS) Enzymatic Assay for human Vascular Endothelial Growth Factor Receptor 3 (VEGFR3) (AID 2283229)
# Method in brief: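 Chemicals first run in duplicate at 25 uM, with actives re-tested in concentration series to a top of 50 uM. Recombinant VEGFR3 activity measured after 1 h via fluorescence with mobility-shift product separation; inhibition fitted relative to DMSO.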
# [9] = molecular target: rat Adenylate Cyclase, Forskolin Stimulated, Adcy5 (gene 64532) (UniProt Q04400); experiment: NVS_ENZ_rACFSKBinding: NovaScreen (NVS) Enzymatic Assay for rat Adenylate Cyclase, Forskolin Stimulated (AID 2283232)
# Method in brief: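 Chemicals were first tested at 25 uM in duplicate, then hits run as concentration series with top concentration 50 uM. Enzyme source was rat forebrain membranes; radiometric filter read-out after 1 h, referenced to DMSO.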
# [10] = test system: rat Monoamine Oxidase, MAO-A, Peripheral (MAOAP), gene 29253; experiment: NVS_ENZ_rMAOAP: NovaScreen (NVS) Enzymatic Assay for rat Monoamine Oxidase, MAO-A, Peripheral (MAOAP) (AID 2283237)
# Method in brief: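 Scintillation counting tracked MAO-A activity in a cell-free rat liver mitochondrial membrane prep, read 1.17 hours after compound addition. Single-point duplicate testing at 25 uM preceded concentration-response follow-up; activity was fitted relative to DMSO.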
# [11] = molecular target: sheep Cyclooxygenase-1 (Cox1), PTGS1 (gene 443551) (UniProt P05979); experiment: NVS_ENZ_oCOX1: NovaScreen (NVS) Enzymatic Assay for sheep Cyclooxygenase-1 (Cox1) (AID 2283239);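 also: actives reduce cyclooxygenase activity so potencies are for inhibitors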
# Sequence of sheep Cyclooxygenase-1 (Cox1), PTGS1 (gene 443551) (P05979 whole entry, looked up): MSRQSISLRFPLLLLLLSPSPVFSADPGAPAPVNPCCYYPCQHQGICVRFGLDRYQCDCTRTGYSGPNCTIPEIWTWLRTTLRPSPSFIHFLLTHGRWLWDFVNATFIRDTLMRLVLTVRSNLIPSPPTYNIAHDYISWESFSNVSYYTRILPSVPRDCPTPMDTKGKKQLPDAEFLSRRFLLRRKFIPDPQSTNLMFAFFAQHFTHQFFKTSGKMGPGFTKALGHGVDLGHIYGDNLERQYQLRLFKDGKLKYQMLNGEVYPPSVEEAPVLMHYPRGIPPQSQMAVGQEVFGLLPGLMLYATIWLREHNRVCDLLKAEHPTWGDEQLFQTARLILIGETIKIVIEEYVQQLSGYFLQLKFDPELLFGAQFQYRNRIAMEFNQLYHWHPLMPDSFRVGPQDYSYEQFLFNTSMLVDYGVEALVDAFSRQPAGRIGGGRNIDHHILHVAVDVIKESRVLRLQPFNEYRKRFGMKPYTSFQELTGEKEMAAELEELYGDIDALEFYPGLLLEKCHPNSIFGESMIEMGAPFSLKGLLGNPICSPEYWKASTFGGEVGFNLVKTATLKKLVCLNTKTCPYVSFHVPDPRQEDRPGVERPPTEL
# Method in brief: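 Cell-free colorimetric assay of enzyme activity in a native extract of ovine seminal vesicles. Absorbance was read 0.66 hour after compound addition. Loss of signal relative to the DMSO negative control was scored, with actives from the 25 uM duplicate primary screen retested in concentration series.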
# [12] = molecular target: rat Monoamine Oxidase, MAO-B, Peripheral (MAOBP), Maob (gene 25750) (UniProt P19643); experiment: NVS_ENZ_rMAOBP: NovaScreen (NVS) Enzymatic Assay for rat Monoamine Oxidase, MAO-B, Peripheral (MAOBP) (AID 2283242)
# [13] = molecular target: rat Acetylcholinesterase (AChE), Ache (gene 83817) (UniProt P37136); experiment: NVS_ENZ_rAChE: NovaScreen (NVS) Enzymatic Assay for rat Acetylcholinesterase (AChE) (AID 2283233)
# Method in brief: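 Compounds first screened at 25 uM in duplicate, then those passing threshold tested in concentration series up to 50 uM, against AChE from rat brain membranes. Enzyme activity read by absorbance at 0.33 h; inhibition scored versus DMSO.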
# [14] = molecular target: human SRC Proto-Oncogene, Non-receptor Tyrosine Kinase (SRC), SRC (gene 6714) (UniProt P12931); experiment: NVS_ENZ_hSRC: NovaScreen (NVS) Enzymatic Assay for human SRC Proto-Oncogene, Non-receptor Tyrosine Kinase (SRC) (AID 2283223)
# Method in brief: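 Compounds passing 30% inhibition at 25 uM (duplicate) were titrated to a top concentration of 50 uM. Enzyme activity read by fluorescence with mobility-shift substrate/product separation after 1 h; DMSO baseline.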
# [15] = molecular target: human Tropomyosin Receptor Kinase A (TRKA), NTRK1 (gene 4914) (UniProt P04629); experiment: NVS_ENZ_hTrkA: NovaScreen (NVS) Enzymatic Assay for human Tropomyosin Receptor Kinase A (TRKA) (AID 2283224)
# Method in brief: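 Compounds were screened at 25 uM in duplicate, then concentration series to a 50 uM top for those meeting threshold (e.g. 30% inhibition). Enzyme was recombinant human TrkA, incubated 1 h. Product formation was quantified by fluorescence after mobility-shift separation.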
structure (smiles),measurement,setting,value
COc1cc(OC)nc(NC(=O)NS(=O)(=O)c2cc(NC=O)ccc2C(=O)N(C)C)n1,outcome,[1],inactive
CC[C@H](C)[C@H]1O[C@]2(C=C[C@@H]1C)C[C@@H]1C[C@@H](C/C=C(\C)[C@@H](O[C@H]3C[C@H](OC)[C@@H](O[C@H]4C[C@H](OC)[C@@H](O)[C@H](C)O4)[C@H](C)O3)[C@@H](C)/C=C/C=C3\CO[C@@H]4[C@H](O)C(C)=C[C@@H](C(=O)O1)[C@]34O)O2 (tested in a mixture with another compound),AC50,[2],17.2 µM (active)
same,AC50,[3],5.19 µM (active)
same,AC50,[4],36.1 µM (active)
same,outcome,[5],inactive
same,AC50,[6],8.68 µM (active)
same,outcome,[7],inactive
Oc1cc(Cl)ccc1Oc1ccc(Cl)cc1Cl,outcome,[4],inactive
same,outcome,[8],inactive
same,outcome,[5],inactive
same,AC50,[6],18.6 µM (active)
same,outcome,[9],inactive
same,outcome,[10],inactive
same,outcome,[11],inactive
same,outcome,[12],inactive
COP(=O)(OC)OC=C(Cl)Cl,AC50,[13],6.37 µM (active)
same,outcome,[11],inactive
Cc1[nH]c(=O)n(C(C)(C)C)c(=O)c1Cl,outcome,[1],inactive
CCCN(CCC)c1c([N+](=O)[O-])cc(C(F)(F)F)cc1[N+](=O)[O-],outcome,[6],inactive
same,AC50,[11],12.8 µM (active)
CCN(CC)C(=O)SCc1ccc(Cl)cc1,outcome,[1],inactive
[2H]C1([2H])[n+]2ccccc2-c2cccc[n+]2C1([2H])[2H],outcome,[1],inactive
CNC(=O)CSP(=S)(OC)OC,outcome,[4],inactive
CCC(C)(C)C(=O)OC1=C(c2ccc(Cl)cc2Cl)C(=O)OC12CCCCC2,AC50,[3],25 µM (active)
Oc1ccc(Cl)cc1Cc1ccccc1,outcome,[14],inactive
same,AC50,[15],9.39 µM (active)
same,AC50,[10],38.2 µM (active)
same,outcome,[10],inactive
same,AC50,[11],36.2 µM (active) and 38.3 µM (active)
same,AC50,[12],13.6 µM (active)
